Laboratory results as given in PubChem BioAssay.
Records with an inconclusive call do not appear. Activity calls are given as the source filed them.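 How the source made its calls, unless noted: active means percent response above a set limit, the screen-wide mean plus 3 SD (cut at about 130% in these data); inactive means the rest.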

Experiments:
[1] = rapamycin-like changes in RPL19A-GFP expression – cell-based, S. cerevisiae, multiplex flow cytometry, primary screen (AID 1862; in the data active means percent of DMSO control GFP below about 86%;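 further: lower values mimic rapamycin by blocking the RPL19A rise seen in DMSO cells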); settings: S. cerevisiae RPL19A-GFP strain, flow cytometry fluorescence, 3 h; at 10 µM; stronger effect = lower value
[2] = TOR pathway GLN3 branch reporter MEP2-GFP changes – S. cerevisiae, multiplex flow cytometry, primary screen (AID 1867;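 active means GFP response, as percent of the DMSO control, above the screen-wide mean plus 3 SD, about 139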;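 further: median GFP channel fluorescence of barcode-gated MEP2-GFP cells measured by flow cytometry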); settings: S. cerevisiae MEP2-GFP strain, 3 h, at 10 µM, stronger effect = higher value, 100% means same as DMSO wells
[3] = TOR pathway RTG branch CIT2 reporter changes – S. cerevisiae, GFP fusion, multiplex flow cytometry, primary screen (AID 1870);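 further: barcoded CIT2-GFP strain pooled with four other GFP strains with rapamycin as positive control; median GFP fluorescence per well over plate mean of DMSO wells so 100% = DMSO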; settings: S. cerevisiae CIT2-GFP expression, 3 h, at 10 µM, stronger effect = higher value
[4] = TOR pathway LAP4-GFP level changes – S. cerevisiae, multiplex flow cytometry, primary screen (AID 1873;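 active means GFP signal, as percent of the solvent control, above the screen mean plus 3 SD, about 149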); settings: S. cerevisiae LAP4-GFP expression, 3 h, at 10 µM, stronger effect = higher value
[5] = yeast AGP1-GFP level changes, GLN3 branch – cell-based, multiplex flow cytometry, S. cerevisiae, primary screen (AID 1887;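 active means GFP signal above the screen-wide mean plus 3 SD, that is over about 124.5% of the solvent control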;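 further: AGP1-GFP fusion strain of S. cerevisiae within a five-strain barcoded multiplex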); settings: 3 h, at 10 µM, stronger effect = higher value
[6] = reduced mouse 2C T cell binding to pMHC/ICAM-1 vesicles – MLPCN validation set, flow cytometry, LFA-1/ICAM-1 modulator project, pilot screen (AID 2523;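 active means response below a set limit, under 55% cells CD8-positive and vesicle-bound, and CD8 cells' 90th-percentile brightness under 279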;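 on vesicle binding response: mean PE anti-B7-1 fluorescence of CD8+ cells relative to row control; 100% = QL9-loaded vesicles with DMSO vehicle in the same plate row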); settings: 2C mouse CD8+ T cells, at 7 µM, stronger effect = lower value; double positive events: measured here: CD8+/vesicle+ event percentage
[7] = molecular target: Integrin beta-1 (Homo sapiens) + Integrin alpha-4 (Homo sapiens) (UniProt P13612+P05556); assay: alpha4beta1 integrin LIBS antibody binding reduction – U937 cells, HUTS-21 mAb, flow cytometry, validation set, VLA-4 allosteric modulator project, pilot screen (AID 2674;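 active means inhibition above 50%, about 3 SD of the validation set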;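 further: antibody binding induced by the VLA-4 ligand LDV present at three times its Kd; 0% = LDV ligand with antibody and no compound and 100% = antibody without LDV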); settings: HUTS-21 LIBS mAb binding, at 6.7 µM, stronger effect = higher value, binding induced by LDV ligand
Chain of Integrin beta-1 (Homo sapiens) + Integrin alpha-4 (Homo sapiens) (P05556 whole entry, looked up): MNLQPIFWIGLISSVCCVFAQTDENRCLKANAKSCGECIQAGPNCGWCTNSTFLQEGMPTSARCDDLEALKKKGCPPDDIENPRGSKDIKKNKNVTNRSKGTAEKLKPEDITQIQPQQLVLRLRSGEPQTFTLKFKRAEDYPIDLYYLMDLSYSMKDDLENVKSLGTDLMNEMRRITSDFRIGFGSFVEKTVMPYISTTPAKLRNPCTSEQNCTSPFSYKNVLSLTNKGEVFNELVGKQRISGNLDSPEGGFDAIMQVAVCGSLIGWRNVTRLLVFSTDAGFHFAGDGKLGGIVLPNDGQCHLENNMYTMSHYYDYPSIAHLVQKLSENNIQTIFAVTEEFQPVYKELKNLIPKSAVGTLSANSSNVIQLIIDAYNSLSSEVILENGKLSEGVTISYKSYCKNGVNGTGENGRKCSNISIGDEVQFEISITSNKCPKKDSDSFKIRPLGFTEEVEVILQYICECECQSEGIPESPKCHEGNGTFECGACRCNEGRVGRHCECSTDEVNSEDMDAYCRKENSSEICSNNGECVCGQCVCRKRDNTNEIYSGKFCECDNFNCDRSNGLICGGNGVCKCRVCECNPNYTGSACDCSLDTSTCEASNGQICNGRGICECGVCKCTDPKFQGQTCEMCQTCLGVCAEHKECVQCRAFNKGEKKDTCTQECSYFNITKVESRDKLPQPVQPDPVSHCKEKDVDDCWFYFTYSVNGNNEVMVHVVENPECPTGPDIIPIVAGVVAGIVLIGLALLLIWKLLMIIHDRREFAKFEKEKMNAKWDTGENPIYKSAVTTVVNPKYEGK
Chain of Integrin beta-1 (Homo sapiens) + Integrin alpha-4 (Homo sapiens) (P13612 whole entry, looked up): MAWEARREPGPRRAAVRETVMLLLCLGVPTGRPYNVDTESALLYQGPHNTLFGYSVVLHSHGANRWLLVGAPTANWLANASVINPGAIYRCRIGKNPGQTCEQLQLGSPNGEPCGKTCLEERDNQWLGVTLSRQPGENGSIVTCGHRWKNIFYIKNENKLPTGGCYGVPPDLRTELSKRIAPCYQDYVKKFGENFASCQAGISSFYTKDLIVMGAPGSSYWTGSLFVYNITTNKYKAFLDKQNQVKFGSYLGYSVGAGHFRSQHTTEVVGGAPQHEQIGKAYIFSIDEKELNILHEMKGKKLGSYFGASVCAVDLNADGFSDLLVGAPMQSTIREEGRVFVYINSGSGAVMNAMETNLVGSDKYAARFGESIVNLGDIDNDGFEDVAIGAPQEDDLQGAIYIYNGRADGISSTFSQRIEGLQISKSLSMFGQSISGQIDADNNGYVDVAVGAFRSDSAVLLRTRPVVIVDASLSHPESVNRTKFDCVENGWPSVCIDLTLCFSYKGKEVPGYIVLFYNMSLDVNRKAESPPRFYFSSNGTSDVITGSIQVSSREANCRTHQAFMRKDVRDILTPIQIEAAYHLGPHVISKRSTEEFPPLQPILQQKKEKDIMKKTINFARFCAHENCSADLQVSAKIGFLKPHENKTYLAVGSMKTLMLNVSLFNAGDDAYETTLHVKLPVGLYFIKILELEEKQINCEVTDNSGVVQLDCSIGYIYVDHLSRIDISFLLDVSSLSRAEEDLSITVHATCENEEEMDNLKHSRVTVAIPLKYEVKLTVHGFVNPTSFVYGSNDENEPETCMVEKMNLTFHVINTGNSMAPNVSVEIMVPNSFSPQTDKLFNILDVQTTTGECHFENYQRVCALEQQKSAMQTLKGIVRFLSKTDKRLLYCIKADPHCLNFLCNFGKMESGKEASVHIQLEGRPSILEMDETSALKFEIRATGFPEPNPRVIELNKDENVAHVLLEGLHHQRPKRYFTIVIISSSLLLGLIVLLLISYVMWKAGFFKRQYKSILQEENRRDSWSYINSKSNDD

[8] = calorie-restriction mimetic ROS inhibitors, yeast – validation compound set, pilot screen (AID 2706;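 active means superoxide response below 65% of plate, a cut near 3 SD across the whole screen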;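 further: yeast exposed to compound for one week at 30 degrees C before staining; 100% = mean of all compound wells on the same plate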); settings: S. cerevisiae aging, superoxide DHE fluorescence; at 10 µM; stronger effect = lower value
[9] = molecular target: Beta-adrenergic receptor kinase 1 (Homo sapiens) (UniProt P25098); assay: GRK2 binders displacing RNA aptamer, biochemical, validation, human GRK2, bead flow cytometry (AID 488806;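 active means aptamer binding inhibition above 30%, about 3 SD of noise from non-fluorescent compounds; inactive means inhibition at or below 30%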); settings: bead-bound GRK2, FAM-aptamer displacement, at 10 µM, stronger effect = higher value
Chain of Beta-adrenergic receptor kinase 1 (Homo sapiens) (P25098 whole entry, looked up): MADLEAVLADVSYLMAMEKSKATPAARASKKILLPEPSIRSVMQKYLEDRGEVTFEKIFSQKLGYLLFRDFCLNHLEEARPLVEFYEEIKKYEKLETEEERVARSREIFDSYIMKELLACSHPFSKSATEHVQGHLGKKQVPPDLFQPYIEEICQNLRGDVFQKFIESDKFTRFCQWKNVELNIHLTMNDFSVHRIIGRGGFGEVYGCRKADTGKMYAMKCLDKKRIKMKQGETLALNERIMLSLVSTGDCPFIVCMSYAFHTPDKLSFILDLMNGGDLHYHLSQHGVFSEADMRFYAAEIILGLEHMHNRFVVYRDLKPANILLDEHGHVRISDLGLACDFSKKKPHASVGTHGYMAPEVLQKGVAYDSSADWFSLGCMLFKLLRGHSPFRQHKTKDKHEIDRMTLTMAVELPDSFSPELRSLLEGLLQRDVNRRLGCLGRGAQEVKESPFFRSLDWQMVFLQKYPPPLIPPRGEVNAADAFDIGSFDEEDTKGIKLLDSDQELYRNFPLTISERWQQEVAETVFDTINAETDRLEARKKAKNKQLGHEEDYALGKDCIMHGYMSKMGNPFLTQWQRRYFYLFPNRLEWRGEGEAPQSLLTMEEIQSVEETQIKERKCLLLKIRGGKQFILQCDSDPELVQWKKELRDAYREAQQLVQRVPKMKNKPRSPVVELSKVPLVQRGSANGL

[10] = molecular target: Beta-2 adrenergic receptor (Homo sapiens) (UniProt P07550); assay: agonist-induced loss of surface beta2AR – cell-based, FAP fluorogen, flow cytometry, validation set, pilot screen (AID 504459;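 active means percent response above 42, roughly 3 SD of non-fluorescent test compounds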;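 further: agonist-driven loss of surface beta2AR via internalization measured by FAP dye flow cytometry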); settings: Am2.2-beta2AR cells, at 10 µM, stronger effect = higher value
Chain of Beta-2 adrenergic receptor (Homo sapiens) (P07550 whole entry, looked up): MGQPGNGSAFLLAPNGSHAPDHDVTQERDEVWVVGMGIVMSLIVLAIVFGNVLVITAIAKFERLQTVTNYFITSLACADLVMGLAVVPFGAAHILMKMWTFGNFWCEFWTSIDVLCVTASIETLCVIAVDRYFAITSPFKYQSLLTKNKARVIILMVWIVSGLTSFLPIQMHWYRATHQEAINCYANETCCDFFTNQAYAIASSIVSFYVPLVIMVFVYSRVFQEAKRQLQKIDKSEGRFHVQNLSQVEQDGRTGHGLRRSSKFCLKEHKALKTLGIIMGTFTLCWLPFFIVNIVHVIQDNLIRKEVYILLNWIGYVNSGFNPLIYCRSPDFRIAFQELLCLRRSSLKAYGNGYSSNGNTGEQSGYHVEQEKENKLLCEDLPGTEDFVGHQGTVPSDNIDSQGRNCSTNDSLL

[11] = molecular target: AP-2 complex subunit beta (Homo sapiens) (UniProt P63010); assay: beta-arrestin/AP2 interaction blockers – biochemical, validation set, GST-AP2 beads, flow cytometry, pilot screen (AID 504541;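 active means inhibition above 54%, about 3 SD of non-fluorescent compounds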;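 further: AP2 carries R879A mutation and is captured from E. coli lysate; bead-bound FITC arrestin peptide fluorescence measuring arrestin peptide binding to AP2; 0% = DMSO wells and 100% = excess unlabeled arrestin peptide control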); settings: FITC arrestin peptide, at 10 µM, stronger effect = higher value, AP2 beta2 appendage fragment, R879A mutant
Chain of AP-2 complex subunit beta (Homo sapiens) (P63010 whole entry, looked up, the tested form may be a part, one chain of several): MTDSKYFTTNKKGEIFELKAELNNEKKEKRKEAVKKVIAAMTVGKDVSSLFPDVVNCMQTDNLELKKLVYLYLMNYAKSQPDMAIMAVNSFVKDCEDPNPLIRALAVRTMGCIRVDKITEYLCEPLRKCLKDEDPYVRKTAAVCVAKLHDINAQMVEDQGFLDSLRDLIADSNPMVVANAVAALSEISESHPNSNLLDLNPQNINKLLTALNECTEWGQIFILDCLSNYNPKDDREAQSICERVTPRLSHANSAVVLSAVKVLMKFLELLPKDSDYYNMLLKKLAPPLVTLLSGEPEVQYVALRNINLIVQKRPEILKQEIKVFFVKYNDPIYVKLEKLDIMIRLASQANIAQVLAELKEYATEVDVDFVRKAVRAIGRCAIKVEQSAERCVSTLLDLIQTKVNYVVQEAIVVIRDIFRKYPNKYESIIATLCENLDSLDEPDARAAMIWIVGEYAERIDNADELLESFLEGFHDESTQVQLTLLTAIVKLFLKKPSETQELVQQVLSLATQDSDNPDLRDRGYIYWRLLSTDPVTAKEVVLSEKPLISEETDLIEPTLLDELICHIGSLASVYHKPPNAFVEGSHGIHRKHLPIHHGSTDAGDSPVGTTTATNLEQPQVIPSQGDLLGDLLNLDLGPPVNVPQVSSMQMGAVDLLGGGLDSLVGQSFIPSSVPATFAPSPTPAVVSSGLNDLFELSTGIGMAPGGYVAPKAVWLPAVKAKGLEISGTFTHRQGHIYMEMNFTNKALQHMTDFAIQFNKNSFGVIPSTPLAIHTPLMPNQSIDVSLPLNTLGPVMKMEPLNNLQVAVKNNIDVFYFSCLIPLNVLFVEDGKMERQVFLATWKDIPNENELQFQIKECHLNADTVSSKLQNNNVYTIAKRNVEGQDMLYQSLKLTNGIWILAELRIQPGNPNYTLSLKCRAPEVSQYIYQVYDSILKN

[12] = cytosolic pH regulators acting via V-ATPase – S. cerevisiae, pHLuorin, HTS validation (AID 504600; in the data active means response above about 15%;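 further: plate controls were DMSO for no effect and reference compound for full effect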); settings: V-ATPase proton transport, at 10 µM, stronger effect = higher value
[13] = test system: anti-desmoglein-3 scFv antibody binding to human DSG3; assay: blockers of pathogenic pemphigus antibody–desmoglein-3 binding – biochemical, validation compound set, bead-based, flow cytometry, pilot screen (AID 588368;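 active means binding below the plate cutoff, the plate median minus 3 SD, with a reading above zero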;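 further: signal is the median channel fluorescence of bead-bound GFP antibody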); settings: Protein G beads, DSG3-Fc, scFv-GFP binding, at 10 µM, stronger effect = lower value
[14] = Nile Red efflux blockade in pump-expressing yeast – validation compound set, multiplex, phenotypic, pilot screen (AID 588506;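 active means efflux inhibition above 0.42, the validation set average plus 4 SD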;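 further: Nile Red retained in cells so higher fluorescence means more efflux inhibition; 0 = negative control wells and 1 = enniatin B 25 µM full block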); settings: S. cerevisiae pump-expressing triplex, Nile Red efflux flow cytometry; at 10 µM; stronger effect = higher value; the pumps come from Candida albicans
[15] = molecular target: ATP-binding cassette sub-family B member 6 (Homo sapiens) (UniProt Q9NP58); assay: blockers of ABCB6-driven porphyrin uptake – K562-ABCB6 cells, flow cytometry, validation set, pilot screen (AID 588550;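 active means inhibition above the screen-wide mean plus 3 SD, about 51%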;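 further: 0% = DMSO wells and 100% = benzethonium chloride 70 µM positive control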); settings: K562-ABCB6 porphyrin accumulation, 1 h, at 10 µM, stronger effect = higher value
Chain of ATP-binding cassette sub-family B member 6 (Homo sapiens) (Q9NP58 whole entry, looked up): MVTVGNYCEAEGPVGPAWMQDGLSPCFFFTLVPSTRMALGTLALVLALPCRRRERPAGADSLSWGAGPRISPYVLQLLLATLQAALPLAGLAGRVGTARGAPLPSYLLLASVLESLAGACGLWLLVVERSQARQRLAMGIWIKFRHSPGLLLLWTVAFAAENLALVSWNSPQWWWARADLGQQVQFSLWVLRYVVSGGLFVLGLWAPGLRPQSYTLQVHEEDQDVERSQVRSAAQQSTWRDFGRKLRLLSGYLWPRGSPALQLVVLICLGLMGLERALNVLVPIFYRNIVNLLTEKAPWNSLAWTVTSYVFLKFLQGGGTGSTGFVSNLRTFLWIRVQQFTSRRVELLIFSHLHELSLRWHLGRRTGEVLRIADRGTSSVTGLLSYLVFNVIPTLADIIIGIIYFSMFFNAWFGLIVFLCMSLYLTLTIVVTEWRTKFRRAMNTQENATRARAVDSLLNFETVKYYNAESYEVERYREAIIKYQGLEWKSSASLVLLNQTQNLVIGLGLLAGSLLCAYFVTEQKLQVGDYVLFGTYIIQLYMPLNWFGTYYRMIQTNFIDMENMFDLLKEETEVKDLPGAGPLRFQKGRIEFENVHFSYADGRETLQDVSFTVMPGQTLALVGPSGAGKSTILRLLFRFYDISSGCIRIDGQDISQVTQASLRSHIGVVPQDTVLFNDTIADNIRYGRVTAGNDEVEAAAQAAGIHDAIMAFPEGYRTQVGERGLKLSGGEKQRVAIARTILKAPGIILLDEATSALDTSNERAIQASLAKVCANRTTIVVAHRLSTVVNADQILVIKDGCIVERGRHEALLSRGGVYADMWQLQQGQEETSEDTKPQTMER

[16] = AML differentiation inducers, ER-HoxA9 marrow cells – cell-based, GFP/MAC1 double positive, flow cytometry, validation set, primary screen (AID 588685;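 active means differentiation response of at least 50%, scaled between solvent and reference control, from cells with both markers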;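 further: compound exposure lasts four days before antibody staining and flow analysis; 0% = DMSO wells and 100% = 5 µM fulvestrant positive control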); settings: stronger effect = higher value, normalized: vehicle 0, fulvestrant 100

COC(=O)[C@H]1[C@H]2C[C@@H]3c4[nH]c5cc(OC)ccc5c4CCN3C[C@H]2C[C@@H](OC(=O)c2ccc(N)cc2)[C@@H]1OC
64.5%: double positive events [6]
inactive: percent of DMSO control GFP [1] 105% | GFP response vs DMSO [2] 98.3% | percent response of DMSO control [3] 111% | GFP response vs DMSO [4] 94% | GFP response, % of DMSO [5] 102% | vesicle binding response [6] 828% | inhibition [7] -393% | superoxide response (% of plate) [8] 97% | aptamer binding inhibition [9] 3% | response [10] -18.1% | inhibition [11] -1.6% | response [12] -2.37% | binding (% of control) [13] 104% | efflux inhibition (fraction of control) [14] -0.17 | inhibition [15] -53% | differentiation response [16] 0.24%

CC(C)(C)OC(=O)COc1cc(OCC(=O)OC(C)(C)C)c2c(=O)cc(-c3ccccc3)oc2c1
inactive: percent of DMSO control GFP [1] 105% | GFP response vs DMSO [2] 107% | percent response of DMSO control [3] 102% | GFP response vs DMSO [4] 105% | GFP response, % of DMSO [5] 100% | vesicle binding response [6] 77.9% | inhibition [7] -29.2% | superoxide response (% of plate) [8] 94.8% | aptamer binding inhibition [9] 1% | response [10] -17% | inhibition [11] -7.67% | response [12] 2.77% | binding (% of control) [13] 105% | efflux inhibition (fraction of control) [14] -0.07 | inhibition [15] 35% | differentiation response [16] -4.57%
60.3%: double positive events [6]

O=C(O)C1CCN(C(=O)COc2ccc3c4c(c(=O)oc3c2)CCC4)CC1
65.1%: double positive events [6]
inactive: percent of DMSO control GFP [1] 105% | GFP response vs DMSO [2] 105% | percent response of DMSO control [3] 101% | GFP response vs DMSO [4] 112% | GFP response, % of DMSO [5] 110% | vesicle binding response [6] 420% | inhibition [7] 6.55% | superoxide response (% of plate) [8] 105% | aptamer binding inhibition [9] 1% | response [10] -31% | inhibition [11] -5% | response [12] 1.29% | binding (% of control) [13] 109% | efflux inhibition (fraction of control) [14] 0 | inhibition [15] 3% | differentiation response [16] -1.05%

CC1CCCC(C)N1NC(=O)c1ccc(Cl)c(S(N)(=O)=O)c1 (stereo not drawn)
inactive: percent of DMSO control GFP [1] 88% | GFP response vs DMSO [2] 126% | percent response of DMSO control [3] 91.3% | GFP response vs DMSO [4] 85.8% | GFP response, % of DMSO [5] 96.3% | vesicle binding response [6] 128% | inhibition [7] -3.24% | superoxide response (% of plate) [8] 98.3% | aptamer binding inhibition [9] 3% | response [10] -7.28% | inhibition [11] -5.07% | response [12] -0.52% | binding (% of control) [13] 101% | efflux inhibition (fraction of control) [14] 0.09 | inhibition [15] 10% | differentiation response [16] -0.82%
65.1%: double positive events [6]

Cc1ncc(CN2CCC(CO)(CCc3ccccc3)CC2)s1
inactive: percent of DMSO control GFP [1] 101% | GFP response vs DMSO [2] 111% | percent response of DMSO control [3] 104% | GFP response vs DMSO [4] 102% | GFP response, % of DMSO [5] 110% | vesicle binding response [6] 98.1% | inhibition [7] 6.95% | superoxide response (% of plate) [8] 97.2% | aptamer binding inhibition [9] 2% | response [10] -0.43% | inhibition [11] -1.19% | response [12] 0.58% | binding (% of control) [13] 107% | efflux inhibition (fraction of control) [14] -0.07 | inhibition [15] 6% | differentiation response [16] -1.65%
62.3%: double positive events [6]

O=C(CNC(=O)OCc1ccccc1)Oc1cc2oc(=O)cc(-c3ccccc3)c2cc1Cl
inactive: percent of DMSO control GFP [1] 97.5% | GFP response vs DMSO [2] 107% | percent response of DMSO control [3] 111% | GFP response vs DMSO [4] 107% | GFP response, % of DMSO [5] 71.1% | vesicle binding response [6] 423% | inhibition [7] -0.27% | superoxide response (% of plate) [8] 207% | aptamer binding inhibition [9] 8% | response [10] -13.2% | inhibition [11] 12.8% | response [12] -27.5% | binding (% of control) [13] 103% | efflux inhibition (fraction of control) [14] -0.09 | inhibition [15] 1% | differentiation response [16] -4%
61.1%: double positive events [6]

c1ccc(Cn2ncc3c(Nc4ccccc4)ncnc32)cc1
63.6%: double positive events [6]
inactive: percent of DMSO control GFP [1] 96.7% | GFP response vs DMSO [2] 106% | percent response of DMSO control [3] 103% | GFP response vs DMSO [4] 117% | GFP response, % of DMSO [5] 107% | vesicle binding response [6] 244% | inhibition [7] 9.95% | superoxide response (% of plate) [8] 121% | aptamer binding inhibition [9] -1% | response [10] -42.2% | inhibition [11] 9.49% | response [12] 3.17% | binding (% of control) [13] 101% | efflux inhibition (fraction of control) [14] 0.08 | inhibition [15] 2% | differentiation response [16] -8.93%

CCOc1cc2c(cc1OCC)C(c1ccccc1)N(c1ccc(C(=O)O)cc1)C(=O)C2 (stereo not drawn)
inactive: percent of DMSO control GFP [1] 106% | GFP response vs DMSO [2] 109% | percent response of DMSO control [3] 95.5% | GFP response vs DMSO [4] 113% | GFP response, % of DMSO [5] 107% | vesicle binding response [6] 151% | inhibition [7] 11% | superoxide response (% of plate) [8] 92% | aptamer binding inhibition [9] -1% | response [10] 3.08% | inhibition [11] -11.9% | response [12] 1.91% | binding (% of control) [13] 96.8% | efflux inhibition (fraction of control) [14] -0.1 | inhibition [15] 7% | differentiation response [16] 8.59%
61.4%: double positive events [6]

CC(NC(=O)c1ccc(N2CCNCC2)c([N+](=O)[O-])c1)C12CC3CC(CC(C3)C1)C2 (stereo not drawn)
inactive: percent of DMSO control GFP [1] 92.8% | GFP response vs DMSO [2] 111% | percent response of DMSO control [3] 101% | GFP response vs DMSO [4] 114% | GFP response, % of DMSO [5] 92.6% | vesicle binding response [6] 87.2% | inhibition [7] 9.13% | superoxide response (% of plate) [8] 101% | aptamer binding inhibition [9] -1% | response [10] -1.73% | inhibition [11] -4.72% | response [12] 0.8% | binding (% of control) [13] 98.2% | efflux inhibition (fraction of control) [14] -0.1 | inhibition [15] 7% | differentiation response [16] -23.2%
56.9%: double positive events [6]
